We go through 40 molecules from PubChem BioAssay (NCI).

This is part of a sample that, as a whole, favours compounds with a hit. Of some 83,000 tested, about 20% had one in any assay.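 In brief: 96-well plates, 48 h treatment, single concentration, percent growth endpoint.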 Values without a mark were called inactive. Activity calls are given as the source filed them. Rule for the calls: active = growth percent below 10; inactive = the rest.

For this test, the system named is MDA-MB-468 breast. Nature of the test: NCI-60 one-dose screen, 48 h (100 = growth as untreated, 0 = no growth, -100 = all killed). To be noted: 10 µM unless noted.
Consider `O=C(CCl)N1c2cccc3cccc(c23)N(C(=O)CCl)C1c1cn(-c2ccccc2)nc1-c1cccc([N+](=O)[O-])c1`, for which the growth is 101%.

Consider `Cc1ccc(C(=O)N/N=C/c2cccc([N+](=O)[O-])c2)cn1`, for which the growth was 89.5%.

As to `CCOC(=O)C(=O)Nc1ccc2c(ccn2C(=O)c2cccc(F)c2)c1`, the growth was 89.5%.

For the molecule `CC1(C)S(=O)(=O)OCCOS1(=O)=O`, the growth is 101%.

Consider `Clc1ccc(Nc2nnc(-c3ccc4c(c3)OCO4)o2)cc1`, for which the growth is 106%.

As for `Cc1cc(N(CCCNc2ccnc3cc(Cl)ccc23)Cc2ccco2)nc(N2CCN(C)CC2)n1`, the growth was 73.7%.

Consider `NS(=O)(=O)Oc1ccc2c(ccn2C(=O)C23CC4CC(CC(C4)C2)C3)c1`, for which the growth is 90.8%.

On to `Cc1cccc(C)c1N=c1oc2ccc(Cl)cc2nc1-c1ccccc1O`, for which the growth is 94.8%.

Take `Clc1ccc(N/N=C(\c2ccccc2)c2ccccn2)nc1`: the growth is -24.9% (active).

As for `Cc1ccc(C(=O)c2ccc(CC(=O)NN3C(=O)c4ccccc4C3=O)n2C)cc1`, the growth was 93%.

As for `Cc1ccc2nc3c(cc2c1)CSc1nnc(-c2ccc[nH]c2=S)n1N3`, the growth is 111%.

On to `CCOC(=O)c1cc(C(=O)c2cc(OC)c(OC)c(OC)c2)n2nc(C)ccc12`, for which the growth was 37.4%.

In the case of `Cn1ccc(=O)c(C(=O)Nc2nsc3ccc([N+](=O)[O-])cc23)c1`, the growth was 87.1%.

Regarding `Cn1c(=O)c2c(nc(Br)n2CCC(=O)Nc2ccc(F)cc2)n(C)c1=O`, the growth was 113%.

With `CCCCn1c(=O)c2c(nc(NCCc3ccc(O)c(O)c3)n2CCC)n(CCCC)c1=O`, the growth is 82.2%.

On to `CC/C(Cc1ccccc1)=C(\c1ccc(OCCN2CCCC2)cc1)c1ccc(OC(C)=O)cc1`, for which the growth was 62.8%.

Consider `CC(C)CCC(=O)[C@@H](C)[C@H]1[C@@H](OC2OCC(O)C(O)C2NS(C)(=O)=O)C[C@H]2[C@@H]3CC=C4C[C@@H](O)CC[C@]4(C)[C@H]3CC[C@]12C` (stereo not given in full), for which the growth is 43.8%.

`CC(C)(C)c1ccc(O)c(Br)c1`: the growth is 70.2%.

`N[C@H](C(=O)O)[C@@H]1CC(Cl)=NO1`: the growth is 29.4% [20 µM].

For `O=C1C(N2CCN(c3ccccc3)CC2)=C(Cl)C(=O)c2ncccc21`, the growth is -62.8% (active).

Turning to `NC1CC2(CCN(c3cnc(C(=O)Nc4cc(F)cc5cccnc45)cn3)CC2)C1`, the growth was 50.6%.

In the case of `O=[N+]([O-])C1CC2C=CC1C2` (stereo not given), the growth was 99.5%.

Turning to `CCOC(=O)COc1c(C)cc(SSc2cc(C)c(OCC(=O)OCC)c(C)c2)cc1C`, the growth is 109%.

As to `COc1cc(-c2nc3ccccc3[nH]2)ccc1OCC(=O)N=Nc1c(O)[nH]c2ccc(Cl)cc12`, the growth is -78.9% (active).

In the case of `CCOC(=O)C1C(=O)C(=O)N(C(C)C)C1C(=O)OCC` (stereo not given), the growth is 98.4%.

For `O=C1c2ccccc2C(=O)c2c1oc1oc3c(c(=O)c21)c(=O)n(-c1ccccc1)c1ccccc31`, the growth was -27.3% (active).

Turning to `CCCCN(CCCC)CCC(C)(O)c1cc2ccccc2c2ccccc12` (stereo not given), the growth is 107%.

With `CCCCN(C(=O)CC)c1ccccc1`, the growth was 106%.

Consider `S=c1[nH]cccc1-c1nnc2n1Nc1nc3ccccc3cc1CS2`, for which the growth is 102%.

For the molecule `CCCCC1=C(Br)C(=O)c2nc(C)ccc2C1=O`, the growth was 92.6%.

As to `COc1ccc(C2CC(c3ccc4c(c3)OCO4)=NN2C=O)cc1` (stereo not given), the growth is 93.3%.

Regarding `CCN(CC)CCNc1ccc([N+](=O)[O-])c2sc3cc(Cl)ccc3c(=O)c12`, the growth was 92.6%.

On to `N#Cc1c(N)n2c(nc1=Nc1ccc([N+](=O)[O-])cc1)sc1cc(Cl)ccc12`, for which the growth was 79.5%.

Consider `CCCCCCCCCCCCCCCCCCOc1ccccc1CC(=O)OCC[N+](C)(C)C`, for which the growth is -38.9% (active).

In the case of `Cc1ccc(/C=C2\CN(C(=O)CCN3CCC(=NO)CC3)C/C(=C\c3ccc(C)cc3)C2=O)cc1`, the growth is -54.2% (active).

Take `Cc1cc(=O)[nH]c(N/N=C/c2ccccc2O)n1`: the growth was 58.1%.

As to `C=C1c2c(C)nn(-c3ccc(N)cc3)c2N(C)C23CC1C1(C)c4c(C)nn(-c5ccc(N)cc5)c4N(C)C(C)(CC12)C3` (stereo not given), the growth is 59.5%.

In the case of `O=C(CCCCCCNC(=O)C(O)(O)C(F)(F)F)Nc1nc2ccccc2s1`, the growth was -12.8% (active).

Regarding `CCN1CCN(/C(=N\c2sc(-c3ccccc3)nc2-c2ccccc2)c2ccccc2)CC1`, the growth is 75.3%.

`COc1ccc(/C=C/C(=O)c2cc(OC)c(OC)c(OC)c2)cc1OCC(=O)Nc1nc2ccc(OC(F)(F)F)cc2s1`: the growth was 55.1%.
